Data on 21 compounds can be found in PubChem BioAssay (NCI).

Experiment [1] can be described thus: NCI Yeast Anticancer Drug Screen. Data for the rad50 strain (AID 155).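 Note: 0% = growth of vehicle-only cultures of the same strain.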 The note with it: S. cerevisiae rad50 strain growth inhibition; at 50.0 µM; hits give high values. In outline:
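Compounds were tested on a yeast strain with an engineered DNA damage repair alteration; the reported value is growth inhibition normalised to vehicle treatment.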

A short description of experiment [2]: NCI Yeast Anticancer Drug Screen. Data for the mec2-1 strain (AID 157). The note with it: S. cerevisiae mec2-1 strain, at 50.0 µM, hits give high values. In outline: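 Cells of the genetically defined mec2-1 yeast strain are incubated with test compound. Inhibition of growth is calculated against vehicle-treated controls.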
A short description of experiment [3]: NCI Yeast Anticancer Drug Screen. Data for the sgs1 mgt1 strain (AID 161).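 Note: 0% = growth of cultures given vehicle only.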 The conditions noted are these: S. cerevisiae sgs1 mgt1 strain, at 50.0 µM, hits give high values. The procedure, abridged: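 Mutant yeast exposed to compound; growth scored against vehicle-only wells.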
A short description of experiment [4]: NCI Yeast Anticancer Drug Screen. Data for the cln2 rad14 strain (AID 165).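 Note: 0% = growth equal to vehicle treated cultures.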 The conditions noted are these: S. cerevisiae cln2 rad14 strain, at 50.0 µM, hits give high values. The procedure, abridged: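 The screen exposed genetically defined yeast (cln2 rad14) to test compounds and scored growth inhibition relative to vehicle-treated controls.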
Experiment [5] can be described thus: NCI Yeast Anticancer Drug Screen. Data for the bub3 strain (AID 167). The conditions noted are these: S. cerevisiae bub3 mutant strain, at 50.0 µM, hits give high values. The procedure, abridged:
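Growth of a checkpoint-deficient yeast mutant is measured after compound exposure. Values represent inhibition relative to vehicle.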

Experiment [6] is described as follows: NCI Yeast Anticancer Drug Screen. Data for the mlh1 rad18 strain (AID 175). The note with it: S. cerevisiae mlh1 rad18 strain growth inhibition; at 50.0 µM; hits give high values. In outline: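 Compound-treated yeast growth, normalised to vehicle controls. Strain bears defined DNA repair mutations.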

About 79,000 compounds went through this panel and 15% of them were active in at least one assay; those are over-represented in the sample as a whole. Values without a mark were called inactive. The source made the active and inactive calls. Cut-off read from the data, not from the text of the source: active = growth inhibition above about 70%; inactive = the rest.

Consider `CC(C)=Cc1cc(C(=O)Nc2ccc(Cl)c(Cl)c2)nc(N)n1`, for which the growth inhibition in experiment [1] is -25.2%; in experiment [2], -45.4%; in experiment [3], -10.6%; in experiment [4] it was -0.5%; in experiment [5], -41.8%; in experiment [6] it was -32.1%.

For `Cc1c(C(=O)CC(=O)C(=O)Nc2ccc(Cl)cc2)[n+](=O)c2ccccc2n1[O-]`, the growth inhibition in experiment [1] is 9.9%; in experiment [2], -2.25%; in experiment [3], 0.65%; in experiment [4], 19.4%; in experiment [5], 8.35%; in experiment [6], -0.3%.

As to `O=[N+]([O-])c1cccc([I+]c2cccc([N+](=O)[O-])c2)c1`, the growth inhibition is 98.5% (active) in experiment [1]; 95.8% (active) in experiment [2]; 97.7% (active) in experiment [3]; 96.5% (active) in experiment [4]; 97.2% (active) in experiment [5]; 98.2% (active) in experiment [6].

Regarding `CC1CS(=O)(=O)CC(C)S1(=O)=O` (stereo unspecified), the growth inhibition is -8.6% in experiment [1]; -1.55% in experiment [2]; -5.95% in experiment [3]; -4.3% in experiment [4]; 14.7% in experiment [5]; -7.05% in experiment [6].

In the case of `CC(SC(C)C(=O)N/N=C/C=C\c1ccccc1)C(=O)N/N=C\C=C\c1ccccc1` (stereo unspecified), the growth inhibition in experiment [1] was 15.1%; in experiment [2] it was 5%; in experiment [3], 1.05%; in experiment [4] it was 7.8%; in experiment [5] it was 4.05%; in experiment [6], 33.7%.

With `O=C(Nc1ccc([N+](=O)[O-])cc1)Oc1c(Cl)cc(Cl)c(Cl)c1[N+](=O)[O-]`, the growth inhibition in experiment [1] was 43.6%; in experiment [2] it was -18.7%; in experiment [3], 57.2%; in experiment [4] it was 25.6%; in experiment [5], 2.3%; in experiment [6], 60.4%.

`CCC([NH-])(CC)C[NH-].[Cl][Pt+2][Cl]`: the growth inhibition in experiment [1] was 2.3%; in experiment [2], 13.4%; in experiment [3], -31.4%; in experiment [4] it was -1.45%; in experiment [5], -14.1%; in experiment [6] it was -44.6%.

As to `O=C1c2ccccc2-c2nnc(-c3ccc(Cl)cc3)cc21`, the growth inhibition is -29.1% in experiment [1]; -14.2% in experiment [2]; -18.2% in experiment [3]; -16.9% in experiment [4]; -24.2% in experiment [5]; -18.3% in experiment [6].

On to `CC1OC(n2ccc(NC(=O)c3ccc(NC(=O)C(C)(N)CO)cc3)nc2=O)CCC1OC1OC(C)C(N(C)C)C(O)C1O` (stereo unspecified), for which the growth inhibition in experiment [1] is 30.4%; in experiment [2] it was -0.8%; in experiment [3], 6.05%; in experiment [4], 6%; in experiment [5] it was 1.75%; in experiment [6], 28.8%.

In the case of `O=C(Cc1ccccc1)NN1C(=O)C(Cl)C1c1ccc(O)cc1` (stereo unspecified), the growth inhibition is -27.9% in experiment [1]; -16.4% in experiment [2]; -11.2% in experiment [3]; 3.7% in experiment [4]; -29.4% in experiment [5]; 3.4% in experiment [6].

In the case of `CSc1nc2c(c(=O)n1C)N=C(c1ccc(Cl)cc1)CC(c1ccccc1)N2` (stereo unspecified), the growth inhibition in experiment [1] is 16%; in experiment [2] it was 3.25%; in experiment [3], -5.6%; in experiment [4], 11.4%; in experiment [5], -11.6%; in experiment [6] it was 15.8%.

On to `Cn1cnc2cc(NCCO)c([N+](=O)[O-])cc2c1=O`, for which the growth inhibition in experiment [1] is 11.1%; in experiment [2], 18.9%; in experiment [3], 4.5%; in experiment [4] it was 11.4%; in experiment [5] it was 24.4%; in experiment [6], 24.3%.

With `Cc1cc2c(=O)c(C)c[nH]c2cc1Cl`, the growth inhibition was -21.6% in experiment [1]; 5.2% in experiment [2]; -2.6% in experiment [3]; -46.1% in experiment [4]; -10.6% in experiment [5]; -7.55% in experiment [6].

As for `CC(C)(c1cccs1)c1cscc1C(=O)O`, the growth inhibition in experiment [1] is -0.85%; in experiment [2] it was -6.8%; in experiment [3], -13.3%; in experiment [4], -28.8%; in experiment [5] it was -9.35%; in experiment [6], 16.7%.

Take `O=C1c2ccccc2C(=O)c2c1c([N+](=O)[O-])c1c(c2[N+](=O)[O-])OCO1`: the growth inhibition is 7.15% in experiment [1]; 0.15% in experiment [2]; 21.8% in experiment [3]; -0.15% in experiment [4]; 14.1% in experiment [5]; 31.2% in experiment [6].

As for `COC(=O)CCC(N)C(=O)NC(Cc1ccccc1)C(=O)NC(C)C(=O)NC1C(O)OC(CO)C(O)C1O` (stereo unspecified), the growth inhibition in experiment [1] is 3.95%; in experiment [2], 15.8%; in experiment [3] it was 4.75%; in experiment [4] it was -0.65%; in experiment [5], -7.6%; in experiment [6], -5.6%.

`Nc1ncnc2c1nnn2CCCCCC(=O)O`: the growth inhibition was -6.25% in experiment [1]; 27.8% in experiment [2]; 21.8% in experiment [3]; -7.95% in experiment [4]; 11.8% in experiment [5]; -13.9% in experiment [6].

In the case of `O=C(O)c1ccc(-c2nn[nH]n2)cc1`, the growth inhibition is -0.85% in experiment [1]; -10.1% in experiment [2]; -4% in experiment [3]; -11.8% in experiment [4]; -18.9% in experiment [5]; -15.2% in experiment [6].

On to `CCCCCCCCCCCCCOCC(=O)OC`, for which the growth inhibition in experiment [1] was -0.75%; in experiment [2], 20.8%; in experiment [3], -4.9%; in experiment [4], -29%; in experiment [5], 12.9%; in experiment [6], 1.6%.

As for `COc1ccc2occc2c1`, the growth inhibition in experiment [1] was 0%; in experiment [2], -1.55%; in experiment [3], -17.7%; in experiment [4] it was 2.7%; in experiment [5] it was -0.75%; in experiment [6] it was 10.1%.

Take `CC(=O)CCC(=O)C(=[N+]=[N-])S(=O)(=O)c1ccccc1`: the growth inhibition was -15.6% in experiment [1]; -0.2% in experiment [2]; -26.1% in experiment [3]; 2.85% in experiment [4]; -9.7% in experiment [5]; -9.2% in experiment [6].
